Values without a mark were called inactive. The source made the active and inactive calls.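 Rule for the calls: active = inhibition at or above 50% relative to wild type and mutant plate controls; inactive = inhibition below 50%.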
Assay: loss of swimming-algae plug formation – whole organism, Chlamydomonas reinhardtii, WT vs cilia-less mutant, absorbance, 96-well, primary screen (AID 463189);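 note: 0% = wild type cc124 cells in DMSO and 100% = ciliumless bld1 mutant cells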
Details: Chlamydomonas reinhardtii gravitaxis, OD600 absorbance, 2 days; at 10 µM; stronger effect = higher value

Row | Structure (SMILES) | inhibition
1 | c1ccc2nc(C3=NCCN3)ccc2c1 | 108% (active)
2 | Cn1cc(C2=C(c3ccc(Cl)cc3Cl)C(=O)NC2=O)c2ccccc21 | -0.155%
3 | O=C(O)[C@@H]1C[C@@H](C(=O)O)N1 | -5.37%
4 | COc1cc2nc(N3CCN(C(=O)OCc4ccccc4)C(C(=O)NC(C)(C)C)C3)nc(N)c2cc1OC (stereo not given) | -7.21%
5 | CN(Cc1cnc2nc(N)nc(N)c2n1)c1ccc(C(=O)N[C@@H](CCC(=O)O)C(=O)O)cc1 | -2.7%
6 | C[C@@H](NC(=O)/C(C#N)=C/c1ccc(O)c(O)c1)c1ccccc1 | 4.46%
7 | COC(=O)C1=C(C)NC(C)=C(C(=O)OCCN(C)Cc2ccccc2)C1c1cccc([N+](=O)[O-])c1 (stereo not given) | -0.607%
8 | N=C(N)SCCN | -11.5%
9 | NCCC1CCCC(CCN)N1 (stereo not given) | 5.08%
10 | NCCCNCCCCNCCCN | -2.56%
11 | CC(C)NC[C@@H](O)COc1ccc(CC(N)=O)cc1 | -8.19%
12 | CCN(c1nc(N)c(C(=O)N=C(N)N)nc1Cl)C(C)C | 7.11%
13 | CCCCCCCCCCCCCCC[C@H](O)[C@H](N)CO | 38.7%
14 | COc1ccc2c(c1)CCC1C2CC[C@@]2(C)C1CC[C@@H]2NCCCCCCN1C(=O)C=CC1=O (stereo not given in full) | 1.37%
15 | CCCn1cnc2c1c(=O)n(CCCCC(C)=O)c(=O)n2C | 3.15%
16 | Nc1ncnc2c1nc(Sc1ccc(Cl)cc1)n2C1OC2COP(=O)(O)O[C@@H]2[C@@H]1O (stereo not given in full) | 9.99%
17 | CCC(=O)c1ccc2c(c1)N(CCCN(C)C)c1ccccc1S2 | 46.1%
18 | C#CCN1C(C)=C(C(=O)OC)C(c2cccc([N+](=O)[O-])c2)C(C(=O)OCC)=C1C (stereo not given) | 4.14%
19 | OC(CN1CCC(Cc2ccc(F)cc2)CC1)c1ccc(Cl)cc1 (stereo not given) | -0.098%
20 | N[C@H]1CONC1=O | 6.36%
